Source: PubChem
Most compounds without a hit are left out; they make up all but 2.9% or so of the library.
Myeloid diff 2 = compounds promoting myeloid differentiation; ER-HoxA9 myeloid progenitors, lysozyme-GFP differentiation, flow cytometry; calls only at 10 µM; hit rate 1% among 360,000;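 active = normalized GFP-positive differentiation at or above the plate's own cutoff, the solvent-only control mean plus 3 SD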;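 note: cells exposed to compound for four days before flow analysis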
ABHD5-PLIN5 inh = blocks binding of human ABHD5 to perilipin-5; Q00G26+Q8WTS1; Split G. princeps luciferase complementation, luminescence, 4 h; inhibition, % at 4 µM; hit rate 0.78% among 360,000; AID 602281;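 active = inhibition above the mean inhibition across every tested compound plus 3 SD, cut at about 22% in these data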;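 note: 0% = DMSO only wells and the 100% control is not disclosed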
H9c2 protect = myocardial damage modulation in H9c2 cells; H9c2 cardiomyocytes, H2O2 injury protection, ATPLite, 2 h; protection from H2O2 cell death, % at 20 µM; hit rate 0.63% among 360,000; AID 588492;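 active = compounds giving at least 50% protection of heart cells from peroxide-induced death in the single-dose screen, raw or plate-pattern-corrected value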;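 note: 0% = DMSO wells with peroxide and 100% = DMSO wells without peroxide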
DAGLB inh = blocks human DAGLB lipase activity; Q8NCG7; hit rate 0.059% among 340,000; HEK293T DAGLB membrane lysate, EnzChek fluorogenic substrate; inhibition, % at 5.17 µM; in the data active = inhibition above about 34%;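 note: 0% = enzyme with vehicle and 100% = wells lacking enzyme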
HGIII-sPLA2 inh = Inhibits HGIII-sPLA2 liposome hydrolysis, primary screen; inhibition, % at 12.2 µM; hit rate 0.56% among 370,000; Q9NZ20; QFRET BODIPY PC-A2 liposome hydrolysis, fluorescence;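 active = inhibition above mean plus 3 SD of compounds lying within the high and low control bounds, cut at about 19% in these data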;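 note: 0% = median of test compound wells and 100% = no enzyme DMSO wells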
Target sequence (Q9NZ20 whole entry, looked up): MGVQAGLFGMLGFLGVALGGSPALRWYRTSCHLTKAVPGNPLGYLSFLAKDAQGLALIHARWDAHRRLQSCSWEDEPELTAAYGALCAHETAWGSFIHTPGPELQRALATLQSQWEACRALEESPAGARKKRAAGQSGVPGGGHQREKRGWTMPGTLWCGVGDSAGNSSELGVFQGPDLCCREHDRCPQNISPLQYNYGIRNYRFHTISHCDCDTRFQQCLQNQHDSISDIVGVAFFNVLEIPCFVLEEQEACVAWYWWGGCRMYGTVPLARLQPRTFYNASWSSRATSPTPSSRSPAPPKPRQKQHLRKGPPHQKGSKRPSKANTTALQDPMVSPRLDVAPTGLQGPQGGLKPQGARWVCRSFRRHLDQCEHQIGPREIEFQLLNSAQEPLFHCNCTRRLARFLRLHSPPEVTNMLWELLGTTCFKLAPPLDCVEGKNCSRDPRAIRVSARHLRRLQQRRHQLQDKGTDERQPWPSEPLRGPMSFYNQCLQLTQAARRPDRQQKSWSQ
Rtt109 HAT inh = C. albicans Rtt109 histone acetyltransferase inhibition; Q5AAJ8; purified Rtt109/Vps75, ThioGlo CoA-SH fluorescence, 4 h; inhibition, % at 34.9 µM; hit rate 0.16% among 330,000; AID 540336;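 active = inhibition of at least 50% in every replicate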
ABHD5-PLIN5 conf = confirmation of human ABHD5-PLIN5 interaction inhibitors; shares compounds with ABHD5-PLIN5 inh; biochemical ABHD5-PLIN5 interaction, luminescence; inhibition, % at 4 µM; hit rate 67% among 2,200; AID 651612; in the data active = inhibition above about 23%;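 note: 0% = DMSO vehicle wells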
HNF4 counter = HNF4 split-luciferase signal hit, counter-screen; AID 651674; shares compounds with ABHD5-PLIN5 inh; inhibition, % at 4 µM; HNF4 dimerization, luminescence, biochemical; hit rate 77% among 2,200;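 active = mean inhibition across replicate wells exceeding the computed hit threshold, cut at about 13% in these data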;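 note: light from luciferase halves that rejoin when HNF4 fusion proteins dimerize; 0% = DMSO only wells and the 100% control is not given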
The depositor's hits bear a star.

What do the screens show for `CN(C)CCCN(C(=O)CCOc1ccccc1)c1nc2ccc(F)cc2s1`?
ABHD5-PLIN5 inh: 32*; H9c2 protect: -16; DAGLB inh: 2; HGIII-sPLA2 inh: -2; Rtt109 HAT inh: -13; ABHD5-PLIN5 conf: 21; HNF4 counter: 100*

What do the screens show for `CC1CCC(C(C)C)C(OC(=O)Cn2c(-c3ccc(Cl)cc3)[n+](C)c3ccccc32)C1` (stereo unspecified)?
Myeloid diff 2: inactive; ABHD5-PLIN5 inh: 34*; H9c2 protect: -16; DAGLB inh: 5; HGIII-sPLA2 inh: -3; Rtt109 HAT inh: 19; ABHD5-PLIN5 conf: 15; HNF4 counter: 4

What do the screens show for `COc1ccc(/C=N/NC(=O)c2cc(C34CC5CC(CC(C5)C3)C4)[nH]n2)cc1O`?
Myeloid diff 2: inactive; ABHD5-PLIN5 inh: -2; H9c2 protect: -11; DAGLB inh: 3; HGIII-sPLA2 inh: -35; Rtt109 HAT inh: 1

How did COc1ccc2c(c1)c(CC(=O)Nc1ccc(C)cc1)c(C)n2C(=O)c1ccc(Cl)cc1 do in these assays?
Myeloid diff 2: inactive; ABHD5-PLIN5 inh: 0; H9c2 protect: -15; DAGLB inh: -16; HGIII-sPLA2 inh: -7

What do the screens show for `O=C(Nc1ccc(Cl)cn1)c1ccccc1SCc1ccccc1`?
ABHD5-PLIN5 inh: -6; H9c2 protect: 4; DAGLB inh: -10; HGIII-sPLA2 inh: 1; Rtt109 HAT inh: -7

Results for CCCNC(=O)C1(C)CCN(Cc2cc(C)n(C)n2)C1 (stereo unspecified) ?
Myeloid diff 2: inactive; ABHD5-PLIN5 inh: -5; H9c2 protect: 13; HGIII-sPLA2 inh: 9

How did O=C(COc1ccccc1/C=C\c1[nH]c(=O)[nH]c(=O)c1[N+](=O)[O-])Nc1ccccc1 do in these assays?
Myeloid diff 2: inactive; ABHD5-PLIN5 inh: 30*; H9c2 protect: -2; DAGLB inh: 12; HGIII-sPLA2 inh: -23; Rtt109 HAT inh: 10; ABHD5-PLIN5 conf: 87*; HNF4 counter: 84*

What do the screens show for `Cc1cc(-c2ccc(C(C)C)c(S(=O)(=O)Nc3ccccn3)c2)on1`?
Myeloid diff 2: inactive; ABHD5-PLIN5 inh: 0; H9c2 protect: 0; DAGLB inh: 0; HGIII-sPLA2 inh: -8; Rtt109 HAT inh: 2

What do the screens show for `Oc1c(CN2CCOCC2)cc(CN2CCOCC2)c(O)c1O`?
Myeloid diff 2: inactive; ABHD5-PLIN5 inh: 5; H9c2 protect: 15; DAGLB inh: 0; HGIII-sPLA2 inh: 1; Rtt109 HAT inh: -5

How did COc1ccc(C(C(=O)Nc2ccc3c(c2)OCCO3)n2c(=O)c(-c3ccco3)nc3ccccc32)cc1 (stereo unspecified) do in these assays?
Myeloid diff 2: inactive; ABHD5-PLIN5 inh: 78*; HGIII-sPLA2 inh: 14; ABHD5-PLIN5 conf: 38*; HNF4 counter: 2

What do the screens show for `O=C(NCc1ccccc1)C(c1ccncc1)n1c(=O)c(-c2ccco2)nc2ccccc21` (stereo unspecified)?
Myeloid diff 2: inactive; ABHD5-PLIN5 inh: 36*; HGIII-sPLA2 inh: -8; ABHD5-PLIN5 conf: 31*; HNF4 counter: 14*

How did Cc1ccc(S(=O)(=O)CCOC(=O)CNC(=O)OCc2ccccc2)cc1 do in these assays?
Myeloid diff 2: inactive; ABHD5-PLIN5 inh: -5; H9c2 protect: -1; DAGLB inh: -3; HGIII-sPLA2 inh: 8

What do the screens show for `CC(=O)Nc1nc(C)nc(-c2ccccc2OC(C)=O)n1`?
Myeloid diff 2: inactive; ABHD5-PLIN5 inh: 3; H9c2 protect: 1; DAGLB inh: -5; Rtt109 HAT inh: -7

What do the screens show for `O=C1NC(=Nc2ccc(O)cc2)S/C1=C\C=C\c1ccco1`?
Myeloid diff 2: inactive; ABHD5-PLIN5 inh: 33*; H9c2 protect: -2; DAGLB inh: 6; HGIII-sPLA2 inh: -1; Rtt109 HAT inh: 0; ABHD5-PLIN5 conf: 27*; HNF4 counter: 45*
